Reference: PubChem BioAssay (NCI)
The panel holds about 83,000 compounds, 20% with a hit somewhere; the sample as a whole holds those more often.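 Compound tested at a single concentration for 48 hours in 96-well plates; a percent growth value below 10 was scored as active.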 Activity calls are given as the source filed them.

How the values were obtained:
Assay in all cases: NCI-60 one-dose screen, 48 h (100 = growth as untreated, 0 = no growth, -100 = all killed)
Conditions in all cases: 10 µM unless noted
[1] = tested on: HCT-15 colon
[2] = tested on: HT29 colon
[3] = tested on: SNB-75 CNS
[4] = tested on: SNB-19 CNS
[5] = tested on: U251 CNS
[6] = tested on: PC-3 prostate
[7] = tested on: SK-MEL-5 melanoma
[8] = tested on: LOX IMVI melanoma
[9] = tested on: SK-MEL-28 melanoma

Measured: growth

C=C1C(=O)O[C@H]2[C@H]1CC/C(COC(=O)N[C@H](Cc1c[nH]c3ccccc13)C(=O)OC)=C\CC[C@@]1(C)O[C@@H]21
inactive: [2] 14.9% | [3] 82% | [4] 66.7% | [5] 72.7% | [6] 57.3% | [7] 39% | [8] 13.7%
active: [1] 1.89% | [9] 9.69%

C=C1C(=O)O[C@H]2[C@H]1CC/C(COC(=O)NCc1cc3ccccc3[nH]1)=C\CC[C@@]1(C)O[C@@H]21
inactive: [3] 62% | [4] 58.8% | [5] 54.6% | [6] 38%
active: [1] -4.13% | [2] -42.6% | [7] 9.31% | [8] -15.8% | [9] -26.9%

Cn1c(=O)c2c(ncn2CC(=O)Nc2ccc(S(N)(=O)=O)cc2)n(C)c1=O
inactive: [1] 106% | [2] 94.8% | [3] 87.8% | [4] 102% | [5] 96.6% | [6] 83.4% | [7] 111% | [8] 97.6% | [9] 115%

Cc1ccncc1C(=O)O
inactive: [1] 104% | [2] 101% | [3] 86.6% | [4] 92.9% | [5] 97.2% | [6] 90.1% | [7] 106% | [8] 94% | [9] 95.4%

CN(C)c1ccc(N=C2C=CC(=O)C=C2)cc1
inactive: [1] 97.7% | [2] 97.1% | [3] 77.6% | [4] 83.6% | [5] 76.5% | [6] 64.4% | [7] 87.2% | [8] 80.6% | [9] 97.4%

N#CC1=C(N)Oc2c(sc3c(F)cccc23)C1c1ccc(Cl)cc1 (stereo not drawn)
inactive: [1] 23.9% | [2] 15.6% | [3] 13.8% | [4] 29.2% | [5] 25.7% | [7] 18.1% | [8] 30.3% | [9] 49.6%
active: [6] 8.41%

Cc1cc(N=O)cc(C(C)(C)C)c1O
inactive: [1] 101% | [2] 85% | [3] 87.7% | [4] 98.7% | [5] 88.6% | [6] 74.5% | [7] 98.3% | [8] 98.3% | [9] 106%

Cn1cc(-c2csc(-c3cn(CCN)c4ccc(Br)cc34)n2)c2cccnc21
inactive: [1] 36.5% | [2] 47.2% | [3] 73.4% | [4] 74.1% | [5] 63.1% | [6] 66.3% | [7] 86.8% | [8] 53.5% | [9] 100%

COc1ccc(NC(=S)N/N=C/c2ccccc2SSCCC(=O)OC[C@H]2O[C@H](O)[C@H](O)[C@@H](O)[C@@H]2O)cc1
inactive: [1] 71.8% | [2] 102% | [3] 86.3% | [4] 72.2% | [5] 59.5% | [6] 59.9% | [7] 71.7% | [8] 59.6% | [9] 85.3%

C[Si](C)(C)Cc1ccccc1
inactive: [1] 110% | [2] 114% | [3] 87.8% | [4] 116% | [5] 114% | [6] 105% | [7] 108% | [8] 102% | [9] 128%

CCCCC[C@H]1CC=C2C(=O)C(Cl)=C[C@@H]2CC=CCCCC(=O)O[C@@H](CCCCC)CC=C2C(=O)C(Cl)=C[C@@H]2CC=CCCCC(=O)O[C@@H](CCCCC)CC=C2C(=O)C(Cl)=C[C@@H]2CC=CCCCC(=O)O1
inactive: [1] 71.6% [8 µM] | [2] 44.4% [8 µM] | [3] 106% [8 µM] | [4] 61.3% [8 µM] | [5] 35.2% [8 µM] | [6] 70.2% [8 µM] | [7] 62.2% [8 µM] | [8] 14.5% [8 µM] | [9] 52% [8 µM]

N=c1ccc2nc3c(cc(N)c4ccccc43)oc-2c1
active: [1] -69.9% | [2] -63% | [3] -100% | [4] -94.7% | [5] -87.8% | [6] -39.3% | [7] -100% | [8] -95.6% | [9] -78.8%

O=C(NC(Cc1cn(Cc2ccccc2)cn1)C(=O)O)OCC1c2ccccc2-c2ccccc21 (stereo not drawn)
inactive: [1] 104% | [2] 98.1% | [3] 92.3% | [4] 109% | [5] 101% | [6] 100% | [7] 103% | [8] 97.8% | [9] 104%

COC(=O)[C@@H]1[C@H]2C[C@H]3c4[nH]c5cc(OC)ccc5c4CCN3C[C@@H]2C[C@H](OC(=O)/C=C/c2ccnc(OC)c2)[C@H]1OC
inactive: [1] 71.1% | [2] 75.6% | [3] 53.5% | [4] 86.7% | [5] 78% | [6] 76% | [7] 94.8% | [8] 86.5% | [9] 99.2%

NCCn1cc(-c2nc(-c3c[nH]c4ncccc34)cs2)c2cc(F)ccc21
inactive: [1] 58.9% | [2] 67.2% | [3] 64.2% | [4] 86.1% | [5] 84.1% | [6] 58.5% | [7] 80% | [8] 81.7% | [9] 101%

Cn1cc(-c2csc(-c3cn(CCCN4CCCCC4)c4ccccc34)n2)c2cccnc21
inactive: [3] 49.3%
active: [1] -78.2% | [2] -87.7% | [4] -65.6% | [5] -90.5% | [6] -55.7% | [7] -98.5% | [8] -71.9% | [9] -82.6%

C#CCC(C)(O)/C=C/C1=C(C)CCCC1(C)C (stereo not drawn)
inactive: [1] 107% | [2] 86.2% | [3] 87% | [4] 95.8% | [5] 86.1% | [6] 77.6% | [7] 98.4% | [8] 96.4% | [9] 101%
